Values joined by “and” are separate entries in the source; they are usually repeats but may differ in a detail not shown here. Identical values can stand only once. Results filed as inconclusive are left out. Entries that show only a call come without a potency. Active and inactive are the calls of the source. Calls come from the whole dose curve.
Potency is the fitted concentration of half-maximal effect.

The experiment is described as follows: p53 small molecule agonists, cell-based qHTS assay with rat liver microsomes: qHTS cell viability counter screen (AID 1963580). Note: nearly all actives have a fitted effect of over 45% in size. The following applies: p53RE-bla HCT-116 + rat microsomes, ATP viability, 16 h; series mostly up to 66 µM; activity change, negative = cytotoxicity: at the top concentration. From the text: National Center for Advancing Translational Sciences [NCATS]
Division of Preclinical Innovation [DPI]
U.S. Environmental Protection Agency [EPA]
National Institutes of Environmental Health Sciences [NIEHS]
National Toxicology Program [NTP]
U.S. Food and Drug Administration [FDA]
p53, a tumor suppressor protein, is activated following cellular insult, including DNA damage and other cellular stresses. The activation of p53 regulates cell fate by inducing DNA repair, cell cycle arrest, apoptosis, or cellular senescence. The activation of p53, therefore, is a good indicator of DNA damage and other cellular stresses. The CellSensor p53RE-bla HCT-116 cell line contains a stably integrated beta-lactamase reporter gene under control of the p53 response elements. The activation of the reporter gene under culture conditions can be detected by fluorescence intensity. This cell line was used to screen the Tox21 10K compound library in the condition of presence of rat liver microsomes and to identify agonists that activate the p53 signaling pathway after in vitro metabolic activation (Ooka et al., Archive of Toxicology 96:1975-1987, 2022). The cytotoxicity of the Tox21 compound library against the p53 RE-bla HCT-116 cell line was tested in parallel by measuring the intra cellular ATP content in the same wells.
Tox21 Assay Protocol Summary:
The p53RE-bla cells were dispensed at 4,000cells/3ul/well in 1536-well black-clear bottom plates. After the assay plates were incubated at 37 C, 5% CO2 incubator for 5 hours, 23 nL of compounds dissolved in DMSO, positive controls or DMSO only was transferred to the assay plate. Following compound addition, 3 uL of rat liver microsomes (Molecular Toxicology, Boone, NC) at final concentration of 0.5 mg/mL and 1uL of B-Nicotinamide adenine dinucleotide 2'-phosphate (NADPH) at final concentration of 0.5 mg/mL were transferred to the assay plate. The plates were incubated at 37 C for 16 hours. 1 uL of LiveBLAzer detection mixture was added to each well and the plates were incubated at room temperature in the dark for 2 h. Fluorescence intensity at 460 and 530 nm emission and 405 nm excitation were measured by an Envision plate reader. For cell viability readout that measures cytotoxicity, 4 ul/well of CellTiter-Glo reagent was added into the assay plates using a Flying Reagent Dispenser. After 30 min incubation at room temperature, the luminescence intensity in the plates was measured using a ViewLux plate reader.
(In qHTS, concentration-response curves come from the screen itself.)
For the compound `Cc1cnc(C2=NC(C)(C(C)C)C(=O)N2)c(C(=O)O)c1` (stereo not given), the “activity change, negative = cytotoxicity” value is -1.67% (inactive).

In the case of `CCOC(=O)N(C)N=O`, the “activity change, negative = cytotoxicity” value is -5.22% (inactive). Regarding `Clc1ccc(C(c2ccccc2Cl)C(Cl)(Cl)Cl)cc1` (stereo not given), the Potency result was “inactive”.

As to `CCCCCCCCCCCCCCCC[N+](C)(C)C`, the Potency entry is “inactive”. For `[P]#[In]`, the “activity change, negative = cytotoxicity” value was -5.88% (inactive). In the case of `ClC1C(Cl)C(Cl)C(Cl)C(Cl)C1Cl` (stereo not given), the Potency result was “inactive”.

As for `C1CC2OC2CC1C1CO1` (stereo not given), the Potency result was “inactive”.

As for `C[N+](C)(C)CC(=O)O`, the “activity change, negative = cytotoxicity” value is -0.452% [at 30.3 µM] (inactive). On the same count and under the same terms, under `CCBr` stands 1.22% (inactive).

Turning to `OCCN(CCO)CCO`, the Potency entry is “inactive”.

As to `CCOP(=S)(OCC)SCSC(C)(C)C`, the Potency result was “inactive”.

As to `O=NN1CCOCC1`, the Potency result was “inactive”. As for `CCCCn1cc[n+](C)c1`, the Potency result is “inactive”. Still for that read-out and setting: under `CN(C)NC(=O)CCC(=O)O` stands “inactive”; under `CN(C)CCC#N`, “inactive”. In the case of `C=CCOC(N)=O`, the “activity change, negative = cytotoxicity” value is -3.57% (inactive). On to `c1ccc2c(c1)Nc1ccccc1S2`, for which the Potency result is “inactive”. As to `COc1cc(OC)nc(Oc2cccc(Oc3nc(OC)cc(OC)n3)c2C(=O)O)n1`, the “activity change, negative = cytotoxicity” value was -12.7% (inactive).

For the compound `C=CC1CC=CCC1` (stereo not given), the “activity change, negative = cytotoxicity” value is -1.1% (inactive). On to `CCCCNC(=O)n1c(NC(=O)OC)nc2ccccc21`, for which the “activity change, negative = cytotoxicity” value was 5.28% (inactive). On to `Clc1ccc(C2(Cn3cncn3)OCCO2)c(Cl)c1`, for which the “activity change, negative = cytotoxicity” value is -8.06% (inactive). Take `CCCC[n+]1ccccc1C`: the Potency result is “inactive”. Same read-out and setting: under `CCC[N+]1(C)CCCC1` stands “inactive”.

As to `CCNc1nc(NCC)nc(SC)n1`, the “activity change, negative = cytotoxicity” value is 7.47% (inactive).

Take `CCCCCCCCC(=O)NCc1ccc(O)c(OC)c1`: the Potency entry is “inactive”.

Regarding `CC(C)N(C(=O)SCC(Cl)=C(Cl)Cl)C(C)C`, the Potency result was “inactive”. Same read-out and setting: the same measure for `COc1ccc(C(CN(C)C)C2(O)CCCCC2)cc1` (stereo not given): “inactive”; for `CC1=C(C(=O)Nc2ccccc2)SCCO1`: “inactive”; for `COC(=O)c1ccccc1C(=O)OC`: “inactive”. On the same count and under the same terms, under `OCc1ccco1` stands “inactive”. Consider `BrCc1ccc(Br)cc1`, for which the “activity change, negative = cytotoxicity” value was 0.1% (inactive). Turning to `C[CH2][Hg][S]c1ccccc1C(=O)O`, the Potency is 18.2 µM (active) and 9.98 µM (active). In the case of `O=c1c2ccccc2c(=O)c2c1cc(Cl)c1[nH]c3c([nH]c12)c(Cl)cc1c(=O)c2ccccc2c(=O)c13`, the “activity change, negative = cytotoxicity” value is 0% (inactive). With `CN(C)c1ccc(C(=O)c2ccc(N(C)C)cc2)cc1`, the Potency entry was “inactive”.

Consider `Cc1ccc(-c2nc3ccc(C)cn3c2CC(=O)N(C)C)cc1`, for which the “activity change, negative = cytotoxicity” value is -3.27% [at 30.3 µM] (inactive). As for `CCCCON=O`, the “activity change, negative = cytotoxicity” value was 3.39% (inactive). `O=C/C(Cl)=C(/Cl)C(=O)O`: the “activity change, negative = cytotoxicity” value was -21.9% (inactive).

With `CCCCCCI`, the “activity change, negative = cytotoxicity” value was 0.516% (inactive). Consider `CCNc1nc(Cl)nc(NC(C)(C)C#N)n1`, for which the Potency result is “inactive”. On the same count and under the same terms, the same measure for `COC(=O)c1sccc1S(=O)(=O)NC(=O)Nc1nc(C)nc(OC)n1`: “inactive”.

Source of the values: PubChem BioAssay (Tox21).
